Test results: PMC7862700, “An all-to-all approach to the identification of sequence-specific readers for epigenetic DNA modifications on cytosine”

Assays:
Experiment in all cases: DAPPL (digital affinity profiling via proximity ligation, sequencing); 10 mM Tris-HCl pH 7.5, 50 mM NaCl, 1 mM DTT, 4% glycerol, room temperature, 30 min; GST-TFs on glutathione beads, 16-mer random dsDNA library, 0.1% formaldehyde crosslink after washing; high values mean tight binding
[1] = biological target: T1, FLI1 (Homo sapiens, UniProt Q01543 1-452); conditions: protein: recombinant; tags: N-terminal GST; dsDNA, one strand shown
T1 sequence: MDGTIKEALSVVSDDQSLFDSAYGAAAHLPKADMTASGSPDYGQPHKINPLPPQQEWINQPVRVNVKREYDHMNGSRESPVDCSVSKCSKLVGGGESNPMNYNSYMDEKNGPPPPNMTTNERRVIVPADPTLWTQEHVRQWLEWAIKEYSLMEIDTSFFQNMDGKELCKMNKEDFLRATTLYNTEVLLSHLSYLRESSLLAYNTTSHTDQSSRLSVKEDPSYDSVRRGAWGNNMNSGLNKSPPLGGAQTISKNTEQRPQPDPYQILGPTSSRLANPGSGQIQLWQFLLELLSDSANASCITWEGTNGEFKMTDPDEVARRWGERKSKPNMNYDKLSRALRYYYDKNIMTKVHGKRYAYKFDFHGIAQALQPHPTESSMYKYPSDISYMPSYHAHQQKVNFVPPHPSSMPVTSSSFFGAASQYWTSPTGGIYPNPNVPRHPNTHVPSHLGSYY
Summary of the method: (§1)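 Binding signal is defined as a hexamer's read frequency for one factor over its frequency for the tag-only sample. To obtain reads, GST-fused human transcription factors were expressed in yeast, captured on glutathione beads, barcoded with DNA and pooled with that sample. Pools met 200 nmole of a 16-mer random double-stranded DNA library in Tris/NaCl/DTT/glycerol buffer for 30 min at room temperature before washing, 0.1% formaldehyde crosslinking, proximity ligation (BsaI/T4 ligase, 1 h, 37 °C), PCR and Illumina NextSeq500 sequencing.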

[2] = biological target: T2, ELK1 (Homo sapiens, UniProt P19419 1-428); conditions: protein: recombinant; tags: N-terminal GST; dsDNA, one strand shown
T2 sequence: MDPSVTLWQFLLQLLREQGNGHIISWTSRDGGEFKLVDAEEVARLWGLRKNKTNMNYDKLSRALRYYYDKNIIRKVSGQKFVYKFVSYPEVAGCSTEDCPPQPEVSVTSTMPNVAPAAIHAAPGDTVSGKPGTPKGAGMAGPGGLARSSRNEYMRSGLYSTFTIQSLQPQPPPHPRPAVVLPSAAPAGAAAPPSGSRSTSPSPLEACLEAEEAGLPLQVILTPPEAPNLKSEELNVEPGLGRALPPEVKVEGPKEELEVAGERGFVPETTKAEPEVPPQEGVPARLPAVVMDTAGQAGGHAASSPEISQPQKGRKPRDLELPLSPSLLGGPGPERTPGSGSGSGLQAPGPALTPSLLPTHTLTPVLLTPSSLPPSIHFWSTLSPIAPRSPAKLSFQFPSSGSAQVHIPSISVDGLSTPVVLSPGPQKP
Summary of the method: as §1

[3] = biological target: T3, GABPA (Homo sapiens, UniProt Q06546 1-454); conditions: protein: recombinant; tags: N-terminal GST; dsDNA, one strand shown
T3 sequence: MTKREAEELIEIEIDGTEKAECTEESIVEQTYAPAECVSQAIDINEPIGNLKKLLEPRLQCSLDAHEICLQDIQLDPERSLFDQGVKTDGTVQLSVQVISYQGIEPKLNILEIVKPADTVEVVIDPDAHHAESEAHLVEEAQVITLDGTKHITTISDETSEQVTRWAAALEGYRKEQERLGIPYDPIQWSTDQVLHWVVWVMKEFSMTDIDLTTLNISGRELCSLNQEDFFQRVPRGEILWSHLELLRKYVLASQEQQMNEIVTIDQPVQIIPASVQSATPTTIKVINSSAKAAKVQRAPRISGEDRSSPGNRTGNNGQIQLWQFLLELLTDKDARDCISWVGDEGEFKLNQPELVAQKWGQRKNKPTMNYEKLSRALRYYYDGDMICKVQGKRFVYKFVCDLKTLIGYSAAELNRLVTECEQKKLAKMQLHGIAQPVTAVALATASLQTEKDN
Summary of the method: as §1

[4] = biological target: T4, ERG (Homo sapiens, UniProt P11308 1-479); conditions: protein: recombinant; tags: N-terminal GST; dsDNA, one strand shown
T4 sequence: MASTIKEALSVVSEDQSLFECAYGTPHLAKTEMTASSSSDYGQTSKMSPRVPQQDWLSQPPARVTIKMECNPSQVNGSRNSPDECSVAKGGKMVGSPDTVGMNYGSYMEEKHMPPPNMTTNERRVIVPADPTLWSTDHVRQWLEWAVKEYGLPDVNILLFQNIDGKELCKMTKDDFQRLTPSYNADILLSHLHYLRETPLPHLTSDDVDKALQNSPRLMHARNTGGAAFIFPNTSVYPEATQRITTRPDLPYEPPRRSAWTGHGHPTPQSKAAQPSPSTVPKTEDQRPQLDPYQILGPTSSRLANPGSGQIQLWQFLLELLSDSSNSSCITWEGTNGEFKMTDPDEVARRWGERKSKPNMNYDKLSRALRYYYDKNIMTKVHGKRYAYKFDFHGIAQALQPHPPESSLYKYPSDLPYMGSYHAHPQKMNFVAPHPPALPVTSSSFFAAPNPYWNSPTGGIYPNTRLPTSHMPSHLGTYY
Summary of the method: as §1

[5] = biological target: ELF1 (Homo sapiens, UniProt P32519 1-619); conditions: protein: recombinant; tags: N-terminal GST; dsDNA, one strand shown
Summary of the method: as §1

[6] = biological target: T5, EHF (Homo sapiens, UniProt Q9NZC4 1-300); conditions: protein: recombinant; tags: N-terminal GST; dsDNA, one strand shown
T5 sequence: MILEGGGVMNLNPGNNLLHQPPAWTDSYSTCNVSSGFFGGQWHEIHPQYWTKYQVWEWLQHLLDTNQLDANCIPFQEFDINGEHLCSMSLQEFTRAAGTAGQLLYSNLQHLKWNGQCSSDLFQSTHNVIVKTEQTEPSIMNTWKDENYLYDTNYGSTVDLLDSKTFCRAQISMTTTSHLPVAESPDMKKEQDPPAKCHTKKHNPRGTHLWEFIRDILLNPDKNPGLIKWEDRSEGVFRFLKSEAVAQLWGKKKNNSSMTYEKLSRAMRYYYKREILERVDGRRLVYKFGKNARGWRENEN
Summary of the method: as §1

[7] = biological target: SPI1 (Homo sapiens, UniProt P17947 1-270); conditions: protein: recombinant; tags: N-terminal GST; dsDNA, one strand shown
Summary of the method: as §1

[8] = biological target: SPIB (Homo sapiens, UniProt Q01892 1-262); conditions: protein: recombinant; tags: N-terminal GST; dsDNA, one strand shown
Summary of the method: as §1

[9] = biological target: T6, ELK3 (Homo sapiens, UniProt P41970 1-407); conditions: protein: recombinant; tags: N-terminal GST; dsDNA, one strand shown
T6 sequence: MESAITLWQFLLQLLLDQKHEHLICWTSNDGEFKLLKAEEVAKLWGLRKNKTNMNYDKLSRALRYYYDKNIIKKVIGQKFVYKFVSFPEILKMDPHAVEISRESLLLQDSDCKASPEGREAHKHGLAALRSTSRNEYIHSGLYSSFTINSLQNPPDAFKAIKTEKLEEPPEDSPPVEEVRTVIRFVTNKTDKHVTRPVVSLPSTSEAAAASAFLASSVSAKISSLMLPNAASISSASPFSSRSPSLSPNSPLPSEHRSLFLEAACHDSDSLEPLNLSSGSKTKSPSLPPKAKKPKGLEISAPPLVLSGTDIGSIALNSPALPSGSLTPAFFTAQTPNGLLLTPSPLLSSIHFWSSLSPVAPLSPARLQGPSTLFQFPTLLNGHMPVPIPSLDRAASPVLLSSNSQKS
Summary of the method: as §1

[10] = biological target: T7, FEV (Homo sapiens, UniProt Q99581 1-238); conditions: protein: recombinant; tags: N-terminal GST; dsDNA, one strand shown
T7 sequence: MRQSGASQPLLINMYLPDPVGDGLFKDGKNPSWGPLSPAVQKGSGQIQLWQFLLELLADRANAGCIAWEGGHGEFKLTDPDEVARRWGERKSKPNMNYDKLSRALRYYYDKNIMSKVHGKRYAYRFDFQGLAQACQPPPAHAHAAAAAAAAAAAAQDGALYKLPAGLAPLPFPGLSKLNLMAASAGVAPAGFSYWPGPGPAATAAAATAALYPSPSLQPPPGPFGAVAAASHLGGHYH
Summary of the method: as §1

[11] = biological target: ETV5 (Homo sapiens, UniProt P41161 1-510); conditions: protein: recombinant; tags: N-terminal GST; dsDNA, one strand shown
Summary of the method: as §1

[12] = biological target: HSF1 (Homo sapiens, UniProt Q00613 1-529); conditions: protein: recombinant; tags: N-terminal GST; chain copies: 3; dsDNA, one strand shown
Summary of the method: as §1

[13] = biological target: T8, SPIC (Homo sapiens, UniProt Q8N5J4 1-248); conditions: protein: recombinant; tags: N-terminal GST; dsDNA, one strand shown
T8 sequence: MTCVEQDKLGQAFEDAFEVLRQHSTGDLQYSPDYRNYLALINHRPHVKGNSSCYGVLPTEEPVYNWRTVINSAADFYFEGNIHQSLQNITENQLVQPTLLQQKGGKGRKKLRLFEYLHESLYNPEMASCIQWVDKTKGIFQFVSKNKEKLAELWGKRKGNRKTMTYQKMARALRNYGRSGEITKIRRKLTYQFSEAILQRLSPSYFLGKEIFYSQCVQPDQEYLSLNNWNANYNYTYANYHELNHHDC
Summary of the method: as §1

[14] = biological target: ELF4 (Homo sapiens, UniProt Q99607 1-663); conditions: protein: recombinant; tags: N-terminal GST; dsDNA, one strand shown
Summary of the method: as §1

[15] = biological target: T9, ELK4 (Homo sapiens, UniProt P28324-2 1-405); conditions: protein: recombinant; tags: N-terminal GST; dsDNA, one strand shown
T9 sequence: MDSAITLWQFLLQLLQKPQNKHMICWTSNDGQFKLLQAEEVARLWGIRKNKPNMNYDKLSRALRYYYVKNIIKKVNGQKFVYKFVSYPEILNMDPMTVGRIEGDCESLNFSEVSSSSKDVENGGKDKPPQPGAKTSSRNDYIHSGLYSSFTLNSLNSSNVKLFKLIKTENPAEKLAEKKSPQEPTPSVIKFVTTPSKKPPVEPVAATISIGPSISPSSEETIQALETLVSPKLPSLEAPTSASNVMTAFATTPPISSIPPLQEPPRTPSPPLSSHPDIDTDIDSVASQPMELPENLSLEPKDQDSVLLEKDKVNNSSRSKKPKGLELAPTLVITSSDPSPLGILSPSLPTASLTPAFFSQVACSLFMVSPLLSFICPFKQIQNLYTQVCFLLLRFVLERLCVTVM
Summary of the method: as §1

[16] = biological target: T10, ETV2 (Homo sapiens, UniProt O00321 1-342); conditions: protein: recombinant; tags: N-terminal GST; dsDNA, one strand shown
T10 sequence: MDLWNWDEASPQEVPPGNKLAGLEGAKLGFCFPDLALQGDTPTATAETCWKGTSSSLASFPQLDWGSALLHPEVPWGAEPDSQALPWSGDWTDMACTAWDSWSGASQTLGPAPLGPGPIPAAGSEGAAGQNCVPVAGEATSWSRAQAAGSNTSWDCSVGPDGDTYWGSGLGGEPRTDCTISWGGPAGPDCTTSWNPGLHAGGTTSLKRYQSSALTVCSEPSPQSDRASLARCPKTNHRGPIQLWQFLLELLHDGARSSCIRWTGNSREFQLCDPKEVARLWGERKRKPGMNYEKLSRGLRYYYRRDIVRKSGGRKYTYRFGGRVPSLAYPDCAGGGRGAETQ
Summary of the method: as §1

[17] = biological target: T11, ELF3 (Homo sapiens, UniProt P78545 1-371); conditions: protein: recombinant; tags: N-terminal GST; dsDNA, one strand shown
T11 sequence: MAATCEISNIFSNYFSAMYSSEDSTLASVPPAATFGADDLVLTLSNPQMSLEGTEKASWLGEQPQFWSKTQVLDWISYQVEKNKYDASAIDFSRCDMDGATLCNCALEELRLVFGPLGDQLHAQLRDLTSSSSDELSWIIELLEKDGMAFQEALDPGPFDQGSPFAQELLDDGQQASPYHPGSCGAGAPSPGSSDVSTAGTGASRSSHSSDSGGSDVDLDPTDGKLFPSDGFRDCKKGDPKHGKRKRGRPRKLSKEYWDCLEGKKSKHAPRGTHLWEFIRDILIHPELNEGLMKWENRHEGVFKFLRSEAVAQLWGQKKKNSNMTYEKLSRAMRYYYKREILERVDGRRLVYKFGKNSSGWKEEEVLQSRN
Summary of the method: as §1

[18] = biological target: CRX (Homo sapiens, UniProt O43186 1-299); conditions: protein: recombinant; tags: N-terminal GST; dsDNA, one strand shown
Summary of the method: as §1

[19] = biological target: ETV1 (Homo sapiens, UniProt P50549 1-477); conditions: protein: recombinant; tags: N-terminal GST; dsDNA, one strand shown
Summary of the method: as §1

ELF1, sequence (P32519 whole entry): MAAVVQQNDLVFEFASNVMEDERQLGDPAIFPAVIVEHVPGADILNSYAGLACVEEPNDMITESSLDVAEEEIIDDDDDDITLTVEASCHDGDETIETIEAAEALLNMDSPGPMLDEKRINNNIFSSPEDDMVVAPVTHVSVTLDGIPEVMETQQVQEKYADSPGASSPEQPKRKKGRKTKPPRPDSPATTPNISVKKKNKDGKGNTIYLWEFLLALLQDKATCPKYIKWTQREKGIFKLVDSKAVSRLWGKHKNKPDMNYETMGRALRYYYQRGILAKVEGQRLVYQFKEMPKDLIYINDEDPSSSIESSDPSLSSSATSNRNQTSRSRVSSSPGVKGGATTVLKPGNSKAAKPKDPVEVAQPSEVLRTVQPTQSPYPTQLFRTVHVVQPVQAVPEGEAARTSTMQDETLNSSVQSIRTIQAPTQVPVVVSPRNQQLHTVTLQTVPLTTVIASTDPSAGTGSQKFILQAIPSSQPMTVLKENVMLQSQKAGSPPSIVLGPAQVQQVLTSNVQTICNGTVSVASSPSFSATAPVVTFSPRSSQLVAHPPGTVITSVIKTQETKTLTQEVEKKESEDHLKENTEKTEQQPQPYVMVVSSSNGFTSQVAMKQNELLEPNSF
ELF4, sequence (Q99607 whole entry): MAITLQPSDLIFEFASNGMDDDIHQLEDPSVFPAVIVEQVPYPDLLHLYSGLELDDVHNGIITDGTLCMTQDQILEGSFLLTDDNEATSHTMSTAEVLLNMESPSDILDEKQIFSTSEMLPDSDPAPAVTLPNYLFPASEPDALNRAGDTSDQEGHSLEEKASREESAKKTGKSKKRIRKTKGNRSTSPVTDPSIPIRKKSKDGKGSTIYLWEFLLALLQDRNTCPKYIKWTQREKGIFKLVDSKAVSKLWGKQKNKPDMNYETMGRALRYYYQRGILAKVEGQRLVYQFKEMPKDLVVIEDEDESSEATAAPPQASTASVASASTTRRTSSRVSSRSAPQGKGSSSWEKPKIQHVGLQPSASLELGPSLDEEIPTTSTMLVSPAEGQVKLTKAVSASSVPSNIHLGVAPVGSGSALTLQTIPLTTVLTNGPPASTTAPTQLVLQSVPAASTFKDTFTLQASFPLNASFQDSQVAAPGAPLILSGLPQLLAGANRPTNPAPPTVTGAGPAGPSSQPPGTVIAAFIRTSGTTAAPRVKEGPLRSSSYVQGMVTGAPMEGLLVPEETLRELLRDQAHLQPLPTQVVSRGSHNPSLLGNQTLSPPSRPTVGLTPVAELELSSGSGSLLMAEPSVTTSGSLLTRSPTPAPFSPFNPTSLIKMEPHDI
ETV5, sequence (P41161 whole entry): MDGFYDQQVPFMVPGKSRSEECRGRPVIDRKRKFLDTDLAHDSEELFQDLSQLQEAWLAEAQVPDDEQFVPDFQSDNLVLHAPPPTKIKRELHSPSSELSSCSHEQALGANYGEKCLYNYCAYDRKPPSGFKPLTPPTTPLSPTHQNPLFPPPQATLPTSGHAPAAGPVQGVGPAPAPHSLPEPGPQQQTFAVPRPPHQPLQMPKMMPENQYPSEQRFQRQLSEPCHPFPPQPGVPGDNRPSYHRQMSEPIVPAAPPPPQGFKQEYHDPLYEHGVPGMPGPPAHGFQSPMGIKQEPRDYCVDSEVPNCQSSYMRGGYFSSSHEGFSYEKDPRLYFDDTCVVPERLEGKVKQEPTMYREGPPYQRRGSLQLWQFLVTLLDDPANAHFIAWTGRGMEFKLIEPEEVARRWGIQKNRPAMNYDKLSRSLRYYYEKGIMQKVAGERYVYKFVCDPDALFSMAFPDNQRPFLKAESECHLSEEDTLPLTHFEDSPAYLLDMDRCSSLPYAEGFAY
HSF1, sequence (Q00613 whole entry): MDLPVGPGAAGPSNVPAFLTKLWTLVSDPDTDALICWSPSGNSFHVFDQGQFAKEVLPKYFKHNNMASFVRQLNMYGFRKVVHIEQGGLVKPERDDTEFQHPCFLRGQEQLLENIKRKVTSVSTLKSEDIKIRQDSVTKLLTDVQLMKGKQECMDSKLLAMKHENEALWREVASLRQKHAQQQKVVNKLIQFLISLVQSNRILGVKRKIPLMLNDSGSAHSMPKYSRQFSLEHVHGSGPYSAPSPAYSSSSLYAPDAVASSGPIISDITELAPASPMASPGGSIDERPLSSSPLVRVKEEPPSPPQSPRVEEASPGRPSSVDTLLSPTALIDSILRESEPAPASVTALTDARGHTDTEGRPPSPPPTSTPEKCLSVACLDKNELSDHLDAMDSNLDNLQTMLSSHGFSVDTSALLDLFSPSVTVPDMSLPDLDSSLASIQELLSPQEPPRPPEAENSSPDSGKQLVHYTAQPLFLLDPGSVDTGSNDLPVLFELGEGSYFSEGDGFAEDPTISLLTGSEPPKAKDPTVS
CRX, sequence (O43186 whole entry): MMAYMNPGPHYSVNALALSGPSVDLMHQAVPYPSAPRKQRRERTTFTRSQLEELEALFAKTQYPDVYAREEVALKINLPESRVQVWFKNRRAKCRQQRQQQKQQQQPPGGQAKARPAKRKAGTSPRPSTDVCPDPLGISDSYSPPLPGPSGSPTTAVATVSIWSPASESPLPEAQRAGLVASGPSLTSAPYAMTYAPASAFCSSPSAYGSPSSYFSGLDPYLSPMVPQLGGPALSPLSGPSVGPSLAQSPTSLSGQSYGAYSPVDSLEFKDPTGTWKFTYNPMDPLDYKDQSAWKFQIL
ETV1, sequence (P50549 whole entry): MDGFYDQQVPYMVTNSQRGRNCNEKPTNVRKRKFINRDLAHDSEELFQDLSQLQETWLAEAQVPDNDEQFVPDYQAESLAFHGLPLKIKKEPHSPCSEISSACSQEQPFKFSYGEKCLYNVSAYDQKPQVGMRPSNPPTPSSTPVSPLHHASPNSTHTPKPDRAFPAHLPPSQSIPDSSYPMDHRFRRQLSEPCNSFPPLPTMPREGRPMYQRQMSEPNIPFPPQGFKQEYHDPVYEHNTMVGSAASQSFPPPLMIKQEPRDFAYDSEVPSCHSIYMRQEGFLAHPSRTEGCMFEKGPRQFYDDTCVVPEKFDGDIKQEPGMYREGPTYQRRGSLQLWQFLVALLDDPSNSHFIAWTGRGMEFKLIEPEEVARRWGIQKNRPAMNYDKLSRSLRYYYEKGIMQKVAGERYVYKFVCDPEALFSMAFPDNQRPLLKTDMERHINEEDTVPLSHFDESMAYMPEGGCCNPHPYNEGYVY
SPIB, sequence (Q01892 whole entry): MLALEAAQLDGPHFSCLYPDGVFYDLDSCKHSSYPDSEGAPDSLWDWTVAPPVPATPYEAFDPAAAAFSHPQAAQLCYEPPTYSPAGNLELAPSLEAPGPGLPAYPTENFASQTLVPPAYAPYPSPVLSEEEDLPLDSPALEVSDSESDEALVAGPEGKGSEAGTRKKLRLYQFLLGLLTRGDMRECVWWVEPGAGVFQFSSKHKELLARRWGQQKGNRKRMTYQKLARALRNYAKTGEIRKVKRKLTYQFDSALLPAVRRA

With TTGTTA the binding signal [1] was 1.32 fold enrichment (6-mer frequency, TF over GST control), the binding signal [2] was 1.34 fold enrichment (6-mer frequency, TF over GST control) and the binding signal [3] was 1.32 fold enrichment (6-mer frequency, TF over GST control). For the same sequence, the binding signal [4] was 1.33 fold enrichment (6-mer frequency, TF over GST control), the binding signal [5] was 1.29 fold enrichment (6-mer frequency, TF over GST control) and the binding signal [6] was 1.36 fold enrichment (6-mer frequency, TF over GST control). The binding signal [7] was 1.26 fold enrichment (6-mer frequency, TF over GST control), the binding signal [8] was 1.33 fold enrichment (6-mer frequency, TF over GST control) and the binding signal [9] was 1.47 fold enrichment (6-mer frequency, TF over GST control). The binding signal [10] was 1.3 fold enrichment (6-mer frequency, TF over GST control), the binding signal [11] was 1.31 fold enrichment (6-mer frequency, TF over GST control) and the binding signal [12] was 1.34 fold enrichment (6-mer frequency, TF over GST control). For the same sequence, the binding signal [13] was 1.31 fold enrichment (6-mer frequency, TF over GST control), the binding signal [14] was 1.32 fold enrichment (6-mer frequency, TF over GST control) and the binding signal [15] was 1.47 fold enrichment (6-mer frequency, TF over GST control). For the same sequence, the binding signal [16] was 1.35 fold enrichment (6-mer frequency, TF over GST control), the binding signal [17] was 1.08 fold enrichment (6-mer frequency, TF over GST control) and the binding signal [18] was 1.61 fold enrichment (6-mer frequency, TF over GST control). The binding signal [19] was 1.35 fold enrichment (6-mer frequency, TF over GST control).
